# Measured values reported in PubChem BioAssay (Tox21).
# Unmarked numbers belong to inactive results. Results filed as inconclusive are left out. Where a call stands in place of a potency, no number is given. The source made the active and inactive calls. Calls follow the shape of the dose curve; as a rule, active = well fitted curve in the direction sought with a large enough effect in the repeat runs; inconclusive = weak or mixed curves; inactive = no such curve, though single readings can be large; an effect the other way counts as inactive or inconclusive.
# Assay: qHTS RealTime-Glo MT Cell Viability Assay in HEK293 cells - 32 hour (AID 1224868); as to activity change, negative = cytotoxic: top concentration of the series differs between compounds
# Details: RealTime-Glo luminescence; series mostly up to 76.8 µM
# Procedure, shortened: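 Luminescence generated by NanoLuc from substrate produced by living HEK293 cells served as the viability signal. Each value reflects the reading at its stated time point during continuous 40 h compound exposure at 37 C.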
# Also: nearly all actives have a fitted effect of over 50% in size.
# Potency is read from the fitted curve at half-maximal effect.
Structure (SMILES),Potency,"activity change, negative = cytotoxic"
O=C(NCC1CN(c2ccc(N3CCOCC3=O)cc2)C(=O)O1)c1ccc(Cl)s1 (centres undefined),inactive,–
CC(COCCO)OCCO (centres undefined),inactive,–
CCC(C)(C)CC,inactive,–
CCN(CC)CCNc1ccc(CNC=O)c2sc3ccc(OC)cc3c(=O)c12,17.4 µM (active),–
CN1CCC(N(Cc2cccs2)c2ccccc2)CC1,inactive,–
NCCCN1CCOCC1,inactive,–
CC(=O)[O][Al],inactive,–
CC(=O)[O][Al][O]C(C)=O,inactive,–
CCC(C)O (centres undefined),inactive,–
NS(=O)(=O)c1ccc(N2CCCCS2(=O)=O)cc1,inactive,–
Cc1ncc(CO)c(C=O)c1O,inactive,–
OC[C@H]1O[C@@H](OCCc2ccc(O)cc2)[C@H](O)[C@@H](O)[C@@H]1O,inactive,–
Nc1ccc([N+](=O)[O-])c(C(F)(F)F)c1,inactive,–
C[C@@H](c1ncncc1F)C(O)(Cn1cncn1)c1ccc(F)cc1F (some centres undefined),inactive,–
OC(C#CCN1CCCC1)(c1ccccc1)c1ccccc1,inactive,–
CCC(Cl)CCC(Cl)C(Cl)CC(Cl)C(Cl)C(Cl)CCl (centres undefined),inactive,–
CC(CSC(=O)c1ccccc1)C(=O)N1C[C@@H](Sc2ccccc2)C[C@H]1C(=O)O (some centres undefined),–,-4.06% [at 15.8 µM]
CCCCC/C=C\C/C=C\CCCCCCCC(=O)NC(C)c1ccccc1 (centres undefined),inactive,–
CN1Cc2cc(C(=O)N3CCC(C4CCNCC4)CC3)ccc2NC(CC(=O)O)C1=O (centres undefined),inactive,–
COC(C)(C)CCO,inactive,–

# Assay: A CellTox Green Cytotoxicity Assay to monitor cytotoxicity in HEK293 cells - 0 hour (AID 1224869)
# Details: CellTox Green fluorescence; series mostly up to 76.8 µM
# Procedure, shortened: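 Fluorescence intensity, read at 0, 8, 16, 24, 32 and 40 h of compound treatment, reflected dye binding to DNA of dead HEK293 cells; compounds (23 nL, DMSO) were added 5 h after plating cells with reagent.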
Structure (SMILES),Potency,cytotoxicity
O=C(NCC1CN(c2ccc(N3CCOCC3=O)cc2)C(=O)O1)c1ccc(Cl)s1 (centres undefined),inactive,–
CC(COCCO)OCCO (centres undefined),inactive,–
CCC(C)(C)CC,inactive,–
CCN(CC)CCNc1ccc(CNC=O)c2sc3ccc(OC)cc3c(=O)c12,inactive,–
CC[N+](C)(CC)CCOC(=O)C(O)(c1ccccc1)C1CCCCC1 (centres undefined),inactive,–
C=C(C)C(=O)OCC,inactive,–
C[N+]1(CC2COC(c3ccccc3)(C3CCCCC3)O2)CCCCC1 (centres undefined),inactive,–
NCCCN1CCOCC1,inactive,–
CC(=O)[O][Al],inactive,–
NC(=O)C(c1ccccc1)(c1ccccc1)[C@@H]1CCN(CCc2ccc3c(c2)CCO3)C1,21.3 µM (active),–
CC(=O)[O][Al][O]C(C)=O,inactive,–
CCCCOC(=O)CCCCCCCC(=O)OCCCC,inactive,–
CCCCC(CC)COC(=O)CCCCCCCCC(=O)OCC(CC)CCCC (centres undefined),inactive,–
CN(C)CCOC(c1ccccc1)c1ccc(Br)cc1 (centres undefined),inactive,–
O=C(OCCCCCCOC(=O)c1ccccc1)c1ccccc1,inactive,–
C[Si](C)(CCCN)O[Si](C)(C)CCCN,inactive,–
CCC(C)O (centres undefined),inactive,–

Structure (SMILES),Potency,cytotoxicity
Nc1cccc([N+](=O)[O-])c1,inactive,–
NS(=O)(=O)c1ccc(N2CCCCS2(=O)=O)cc1,inactive,–
Cc1ncc(CO)c(C=O)c1O,inactive,–
OC[C@H]1O[C@@H](OCCc2ccc(O)cc2)[C@H](O)[C@@H](O)[C@@H]1O,inactive,–
Nc1ccc([N+](=O)[O-])c(C(F)(F)F)c1,inactive,–
O=C(O)c1nc(Cl)c(Cl)c(Cl)c1Cl,inactive,–
CC(C)OC(=O)C(C)N(C(=O)c1ccccc1)c1ccc(F)c(Cl)c1 (centres undefined),inactive,–
C[C@@H](c1ncncc1F)C(O)(Cn1cncn1)c1ccc(F)cc1F (some centres undefined),inactive,–
OC(C#CCN1CCCC1)(c1ccccc1)c1ccccc1,inactive,–
CCC(Cl)CCC(Cl)C(Cl)CC(Cl)C(Cl)C(Cl)CCl (centres undefined),inactive,–
O=[N+]([O-])c1ccc(NCCO)c(OCCO)c1,inactive,–
CC(C)(O)c1ccc(CNC(=O)c2cccnc2Oc2ccc(F)cc2)cc1,inactive,–
CC(CSC(=O)c1ccccc1)C(=O)N1C[C@@H](Sc2ccccc2)C[C@H]1C(=O)O (some centres undefined),–,-0.576% [at 15.8 µM]
CCCCC/C=C\C/C=C\CCCCCCCC(=O)NC(C)c1ccccc1 (centres undefined),inactive,–
CN1Cc2cc(C(=O)N3CCC(C4CCNCC4)CC3)ccc2NC(CC(=O)O)C1=O (centres undefined),inactive,–
COc1cc2nc(N(C)CCCNC(=O)C3CCCO3)nc(N)c2cc1OC (centres undefined),inactive,–
COC(C)(C)CCO,inactive,–
